Compounds with a hit are over-represented: about 3.4% of the library has one in this group of screens.
TEAD-YAP block = TEAD-YAP interaction inhibition, primary screen, TEAD-YAP interaction inhibitor project, luminescence, HEK-TIYL cells; inhibition, % at 9.12 µM; TEAD-Gal4/YAP UAS-luciferase luminescence; actives 1.4% (n = 640,000); in the data active = inhibition above about 32%;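 note: 0% = median of test compound wells and 100% = reference inhibitor wells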
GPR151 ag = activators of human GPR151, primary screen, cell-based, PathHunter beta-arrestin, luminescence; G-protein coupled receptor 151 (Homo sapiens), Q8TDV0; activation, % at 11.2 µM; actives 1% (n = 650,000); AID 1508602, 2020; PathHunter beta-arrestin GPR151 cells; in the data active = activation above about 4.9%;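 note: 0% = median of compound wells and 100% = cells with positive control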
MITF primary = MITF inhibitors, primary screen, biochemical, AlphaScreen, human; Microphthalmia-associated transcription factor (Homo sapiens), O75030; AlphaScreen MITF homodimerization, bead proximity signal; inhibition, % at 2.6 µM; actives 0.91% (n = 650,000); in the data active = inhibition above about 50%;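 note: 0% = vehicle wells with protein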
Target sequence (O75030 whole entry, looked up): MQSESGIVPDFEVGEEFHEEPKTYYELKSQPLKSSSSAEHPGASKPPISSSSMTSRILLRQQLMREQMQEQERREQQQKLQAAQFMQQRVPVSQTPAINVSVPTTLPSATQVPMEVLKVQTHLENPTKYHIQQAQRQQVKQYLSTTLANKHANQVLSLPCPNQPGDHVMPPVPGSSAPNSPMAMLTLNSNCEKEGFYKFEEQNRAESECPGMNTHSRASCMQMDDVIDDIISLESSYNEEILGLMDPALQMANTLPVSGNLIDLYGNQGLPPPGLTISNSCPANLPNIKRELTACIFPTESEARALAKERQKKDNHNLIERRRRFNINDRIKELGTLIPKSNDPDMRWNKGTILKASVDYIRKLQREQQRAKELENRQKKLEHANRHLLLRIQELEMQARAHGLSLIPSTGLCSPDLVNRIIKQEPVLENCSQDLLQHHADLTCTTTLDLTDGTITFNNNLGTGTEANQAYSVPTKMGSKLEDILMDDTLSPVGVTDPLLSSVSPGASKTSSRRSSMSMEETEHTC
FBW7 activator = FBW7 E3 ligase activators, primary screen, biochemical, AlphaScreen, human. AlphaScreen FBW7–phospho-cyclin E peptide binding, activator screen. normalized activity (activation), % at 26.1 µM. actives 0.13% (n = 650,000). AID 1259310, 2017; in the data active = normalized activity above about 1.9%;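 note: purified mutant Fbw7 with reduced substrate affinity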
* = called active by the depositor; . = no result given.

SMILES	TEAD-YAP block	GPR151 ag	MITF primary	FBW7 activator
CCOc1cc(C2C(C#N)=C(N)Oc3cc4c(cc32)OCO4)cc(Br)c1OC (centres undefined)	56.9*	1.2	4.7	0.0
Cc1nc(COC(=O)c2n[nH]c3ccccc23)cs1	-6.3	-1.6	-5.8	-0.1
NC(=O)c1ccccc1Nc1cc(NC(=O)Cc2ccc(CN3CCOCC3)cc2)ncc1Cl	99.3*	0.2	4.2	-0.2
O=C(CCl)Nc1ccc(Cl)c([N+](=O)[O-])c1	73.9*	-0.2	-6.1	0.0
O=C(Nc1ccc(-c2noc(-c3cccc(Cl)c3)n2)cc1)c1ccco1	53.6*	-0.4	-10.3	0.9
CCOc1cccc(C(=O)Nc2ccc3ccccc3c2)c1	58.1*	-3.6	9.6	0.0
CS(=O)(=O)N(CC(=O)N/N=C/c1cc(Cl)cc(Cl)c1O)c1ccccc1	58.4*	1.1	7.6	-0.3
O=C(CCl)NC(Cc1ccccc1)c1ccccc1 (centres undefined)	57.8*	0.0	11.0	0.0
CCCCCOc1ccc(Br)cc1/C(C)=N/NC1=NCCN1	61.8*	0.3	-0.7	-0.1
Cc1cc(C(=O)Nc2ccc3ccccc3c2)oc1C	-18.1	-1.9	9.2	-0.1
O=C(OCc1ccccc1)N1CCCN(CCc2ccncc2)CC1	-11.0	-0.1	5.0	1.9*
CCOC(=O)c1ccc(NC(=O)c2cccc(Oc3ccccc3)c2)cc1	47.9*	1.4	-6.6	0.1
COc1cc(-c2nc(Nc3ccc(F)c(Cl)c3)c3ccccc3n2)cc(OC)c1OC	-2.0	-0.4	-1.7	0.0
O=C(O)CCCN1C(=O)/C(=C/c2ccc(O)cc2)SC1=S	75.4*	-5.5	15.1	-0.2
CCOC(=O)c1ccccc1NC(=O)CN1CCN(Cc2nc3ccccc3[nH]2)CC1	4.5	0.1	0.4	-0.3
CCc1ccc(N2CC(C(=O)Nc3ccc(NC(C)=O)cc3)CC2=O)cc1 (centres undefined)	7.2	-1.6	11.8	0.9
COc1ccc(C(=O)OCC(=O)c2ccc(C)c([N+](=O)[O-])c2)cc1	6.7	1.1	2.9	-0.1
CCCCCCCC1CCc2nc(-c3ccc(F)cc3)ccc2C1 (centres undefined)	-8.3	-1.3	-6.5	0.1
COCCCN1C(=O)c2ccccc2CC1(C)C(=O)NC1CCCCCCC1 (centres undefined)	2.3	1.5	1.8	0.2
COC1COC(=O)[C@@H](C)NC(=O)C/C=C/[C@H](C)[C@@H](OC)COC(=O)C/C=C/[C@@H]1C (some centres undefined)	.	1.2	-3.2	0.2
Cc1ccc(NC(=O)c2cc3ccccn3n2)cc1C	-36.8	-2.3	2.4	0.2
Cc1ccc(C(=O)O/N=C(\N)c2ccccn2)c(C)c1	89.5*	-10.3	-4.0	0.1
COc1cc(/C=N/Nc2ccc(Cl)c(C(=O)O)c2)cc(OC)c1OC	-15.6	0.1	13.9	0.3
O=S(=O)(c1cc(Cl)ccc1Cl)N1CCN(Cc2cccc(F)c2)CC1	5.8	1.4	2.5	-0.1
CSCCCNC1CCCN(c2nc(C)c3cc(F)ccc3n2)CC1 (centres undefined)	8.1	0.9	-13.3	0.1
SMILES	TEAD-YAP block	GPR151 ag	MITF primary	FBW7 activator
COc1ccc(Br)cc1/C=C1\N=C(c2cc(Br)ccc2OC)OC1=O	-10.3	0.2	13.1	0.4
O=C(O)C1C2C=CC(C2)C1C(=O)Nc1ccc(Cl)cc1Cl (centres undefined)	5.0	0.7	0.1	-0.1
CCOc1ccc(CC(=O)Nc2ccccc2)cc1OCC	-11.6	-0.8	-6.6	-0.1
COc1ccccc1CCNC1CCN(c2ccc(C(=O)N(C)C)cc2)CC1	1.7	-0.2	-5.2	0.1
CCN(CC)C(=O)c1ccc(Sc2ccc(Br)cc2)c([N+](=O)[O-])c1	4.9	1.1	3.4	-0.2
CCc1cc(CC)c2c(=O)c3ccccc3sc2c1	3.2	-1.2	8.2	0.2
CN(C)c1ccc(C(=O)c2ccc(N(C)C)c3ccccc23)cc1	49.9*	1.2	0.9	-0.1
CCCNc1nc(SC)nc2c1cnn2CCNC(=O)c1ccc(OC)cc1OC	36.0*	1.5	1.6	0.0
Cc1[nH]c(=O)[nH]c(=O)c1S(=O)(=O)N1CC=C(c2ccccc2)CC1	5.5	-0.2	1.7	-0.1
COc1cccc(C(=O)Nn2c(-c3cccc(OC)c3)nc3ccccc3c2=O)c1	-7.4	-0.7	-20.0	0.4
CN1CCN(CCOCCOc2cccc(C(F)(F)F)c2)CC1	7.5	-0.2	7.0	0.1
COc1ccc(OC)c(-n2c(C)cc(/C=C3/C(=N)N4C=C(C)SC4=NC3=O)c2C)c1	47.1*	1.0	7.0	-0.1
COc1ccc(/C=C2/SC(=S)N(CCC(=O)O)C2=O)cc1	57.8*	0.9	1.4	-0.2
COC(=O)c1ccc2c(c1)C1C=CCC1C(c1ccc(F)cc1)N2 (centres undefined)	-2.2	3.8	-2.0	-0.7
c1ccc(-n2cnc3c(NC4CC4)nc(Nc4ncccn4)nc32)cc1	23.3	-0.3	-7.4	0.1
CC[C@H]1CN2CCc3cc(OC)c(OC)cc3C2C[C@@H]1CC1NCCc2cc(OC)c(OC)cc21 (some centres undefined)	95.5*	2.2	0.8	0.0
CCOc1cc(CN2CCN(C(=O)c3cccc(Cl)c3)CC2)ccc1OC	2.4	-0.4	20.8	-0.1
COc1ccc(Nc2cc(C)nc(-n3nc(C)cc3C)n2)cc1OC	69.2*	-1.1	4.5	0.3
Cc1cnc(NCc2ccc3c(c2)OCO3)nc1NCCc1ccc(O)cc1	13.3	0.5	-2.1	-0.1
Oc1ccc(Br)cc1/C=N/NC(=S)Nc1cccnc1	12.1	-0.3	56.9*	-0.6
COCCNc1ccc2ncc(-c3cccs3)n2n1	36.6*	-0.8	-16.9	0.0
O=S(=O)(Cc1ccccc1)N1CCC(CO)(Cc2cccc(C(F)(F)F)c2)CC1	10.3	0.5	13.1	0.1
O=C(c1cnc(N2CCN(c3ncccn3)CC2)c2ccccc12)N1CCN(Cc2ccc3c(c2)OCO3)CC1	60.8*	-0.6	14.1	0.0
COc1cc(NS(=O)(=O)c2ccc3c(c2)oc(=O)n3C)cc(OC)c1OC	48.2*	0.7	-2.2	-0.1
COc1ccccc1-c1nnc(-c2cc3cc(Cl)ccc3oc2=O)o1	0.3	0.6	6.3	-0.1
SMILES	TEAD-YAP block	GPR151 ag	MITF primary	FBW7 activator
CC(OC(=O)c1ccc2c(c1)OCO2)C(=O)Nc1ccc([N+](=O)[O-])cc1C(F)(F)F (centres undefined)	0.8	-0.7	12.8	0.5
CC(C)(C)OC(=O)COC(=O)/C=C/c1ccc2ccccc2n1	3.6	1.8	-9.8	0.1
O=C1NC(=O)/C(=C/c2ccc(-c3ccc(O)c(C(=O)O)c3)o2)S1	-0.9	-0.9	85.8*	-0.8
COc1ccc(C2Nc3ccc(C(=O)O)cc3C3C=CCC32)cc1 (centres undefined)	-3.4	0.0	72.8*	-0.8
CCc1ccc(-c2nc(CSCC(=O)NCCN(C)C)c(C)o2)cc1	38.5*	-1.1	18.1	0.2
COc1cc(Nc2ccnc(Nc3cccc(N(C)C)c3)n2)cc(OC)c1OC	11.4	1.2	11.9	-0.1
